Compound activity: PubChem BioAssay, The Scripps Research Institute Molecular Screening Center
An excerpt weighted towards active compounds, which were near 3.5% of everything screened.
MITF primary = blocks human microphthalmia-associated transcription factor. AID 1259374. hit rate 0.91% among 650,000. O75030. inhibition, % at 2.6 µM. AlphaScreen MITF homodimerization, bead proximity signal; in the data active = inhibition above about 50%;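 also: 0% = vehicle wells with protein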
GPR151 activ = activates the human receptor GPR151 | Q8TDV0 | PathHunter beta-arrestin GPR151 cells, luminescence | activation, % at 11.2 µM | hit rate 1% among 650,000; in the data active = activation above about 4.9%;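 also: 0% = median of compound wells and 100% = cells with positive control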
FBW7 activator = activators of human E3 ligase FBW7. Q969H0. AlphaScreen FBW7–phospho-cyclin E peptide binding, activator screen. normalized activity (activation), % at 26.1 µM. hit rate 0.13% among 650,000; in the data active = normalized activity above about 1.9%;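 also: purified mutant Fbw7 with reduced substrate affinity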
Target sequence (Q969H0 whole entry, looked up): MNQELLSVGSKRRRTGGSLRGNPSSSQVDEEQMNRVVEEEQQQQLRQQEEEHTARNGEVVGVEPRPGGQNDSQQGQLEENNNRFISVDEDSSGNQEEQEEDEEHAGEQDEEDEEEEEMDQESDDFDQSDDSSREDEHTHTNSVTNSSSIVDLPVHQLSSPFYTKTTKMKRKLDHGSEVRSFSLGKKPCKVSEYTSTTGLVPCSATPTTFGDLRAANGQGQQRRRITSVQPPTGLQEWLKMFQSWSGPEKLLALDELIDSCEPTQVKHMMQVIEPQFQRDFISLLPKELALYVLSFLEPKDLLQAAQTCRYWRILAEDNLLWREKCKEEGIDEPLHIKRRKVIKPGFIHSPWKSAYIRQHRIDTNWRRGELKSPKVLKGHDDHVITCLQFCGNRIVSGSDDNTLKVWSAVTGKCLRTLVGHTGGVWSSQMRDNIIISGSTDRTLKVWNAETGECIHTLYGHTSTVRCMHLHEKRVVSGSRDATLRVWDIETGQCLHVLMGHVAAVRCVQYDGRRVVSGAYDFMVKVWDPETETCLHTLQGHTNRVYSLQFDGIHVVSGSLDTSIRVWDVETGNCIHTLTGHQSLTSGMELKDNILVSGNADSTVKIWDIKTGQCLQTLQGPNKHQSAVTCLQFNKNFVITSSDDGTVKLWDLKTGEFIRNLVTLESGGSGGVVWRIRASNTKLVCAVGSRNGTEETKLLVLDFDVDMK
TEAD-YAP inh = TEAD-YAP interaction inhibition. HEK-TIYL cells, TEAD-Gal4/YAP UAS-luciferase luminescence. inhibition, % at 9.12 µM. AID 1259422. hit rate 1.4% among 640,000; in the data active = inhibition above about 32%;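 also: 0% = median of test compound wells and 100% = reference inhibitor wells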
* = called active by the depositor; · = no result given; ! = not active in a repeat.

SMILES	MITF primary	GPR151 activ	FBW7 activator	TEAD-YAP inh
CCC(C)N1CCN(Cc2cccc(C)c2)CC1 (configuration not stated)	36.6	0.7	0.0	-1.2
CC1=C(O)C(=O)C=C2C1=CC=C1[C@@]2(C)CC[C@@]2(C)[C@@H]3C[C@](C)(C(=O)O)CC[C@]3(C)CC[C@]12C	-13.2	-0.7	0.0	42.8*
COc1ccc(CC(C)NCCN2CCOCC2)cc1 (configuration not stated)	16.0	1.6	1.2	2.7
O=C(c1noc2c1COc1ccccc1-2)N1CCC2(CC1)OCCO2	10.1	-5.7	0.9	74.9*
CN1C(=O)NC(=O)/C(=C\c2cccc(Oc3ccccc3)c2)C1=O	64.8*	-1.3	-0.5	14.7
Cc1ccc(P2(=S)C3CCCCC3=NN2c2ccccc2)o1 (configuration not stated)	10.1	1.6	-0.4	1.0
COc1ccc(OC)c(C2=NCC(=O)Nc3c2oc2ccc(Cl)cc32)c1	10.9	3.2	0.1	58.6*
CC(C)[C@]12O[C@H]1[C@@H]1O[C@]13[C@]1(O[C@H]1C[C@H]1C4=C(CC[C@@]13C)C(=O)OC4)[C@@H]2O	2.6	1.0	0.0	90.5*
N/C(=N\N=C\c1ccc2c(c1)OCO2)N[N+](=O)[O-]	-2.6	-1.5	-0.1	-7.5
CN1C(=O)NC(=O)/C(=C/c2ccc(Br)o2)C1=O	70.9*	0.6	-0.4	9.7
C=C(C)[C@H]1Cc2c(ccc3c2O[C@@H]2COc4cc(OC)c(OC)cc4[C@@H]2C3=O)O1	22.0	-0.5	-0.2	70.4*
COC1CC(O[C@H]2CC[C@]3(C=O)C4CC[C@]5(C)C(C6=CC(=O)OC6)CC[C@]5(O)C4CC[C@]3(O)C2)OC(C)C1O (some centres not stated)	11.5	-0.3	0.3	101.2*
C#CCOc1ccccc1/C=C/[N+](=O)[O-]	1.9	-2.4	-0.1	45.8*
Cc1nc2c(=O)n(C)c(=O)nc-2n(C)n1	21.6	-6.4	-1.6	99.9*
O=C1NC(=S)NC(=O)C1=Cc1ccc(OCc2cccc(C(=O)O)c2)cc1	5.3	-7.8	-0.2	62.5*
CCOc1ccc(/C=C2\C(O)C3CCN2CC3)cc1 (configuration not stated)	16.5	-0.7	0.0	-9.5
CCN1/C(=C/C=C/c2oc3ccc(-c4ccccc4)cc3[n+]2CC)Oc2ccc(-c3ccccc3)cc21 (tested in a mixture with another compound)	-34.9	1.5	0.2	82.4*
O=C(COc1ccccc1)N1CCN(Cc2ccc(F)cc2)CC1	47.1	2.3	0.0	0.4
O=C1C(=O)c2ccccc2-c2ccccc21	16.3	1.2	-0.9	99.0*
CC1=C(C(=O)OC(C)(C)C)C2(C(=O)Nc3ccc(Br)cc32)C(C(=O)OC(C)(C)C)=C(N)O1 (configuration not stated)	-3.8	-1.6	0.2	12.3
CCOc1cccc(CNCCc2c(C)[nH]c3ccc(OC)cc23)c1O	20.0	0.1	-0.2	7.9
CCN(CC)C(=O)c1ccc(NC(=O)c2ccccn2)cc1	-6.5	-9.6	0.0	41.9*
CCN1CC2([N+](=O)[O-])C=CC(=O)C([N+](=O)[O-])(C1)C2 (configuration not stated)	-1.3	1.3	0.1	0.8
Cc1cc([N+](=O)[O-])c2ccccc2[n+]1[O-]	-6.7	-1.8	-0.3	91.7*
N#CC1=C2SCC(O)(c3ccco3)N2C(=O)CC1c1ccccc1F (configuration not stated)	9.0	1.7	0.7	41.1*
SMILES	MITF primary	GPR151 activ	FBW7 activator	TEAD-YAP inh
CN1CCN(C(=O)Cc2noc3ccccc23)CC1	10.7	-1.2	0.2	-6.8
O=C1NC(=O)C(=Cc2cn(Cc3ccc([N+](=O)[O-])cc3)c3ccccc23)C(=O)N1	18.8	3.7	-0.1	-2.5
COc1ccc(O)c(CN2CCN(Cc3cccc(C)c3)CC2)c1	71.8*	-0.4	-0.3	-3.8
O=C1NC(=S)N(c2cccc(F)c2)C(=O)/C1=C/c1ccc(Br)o1	83.7*	-1.0	-0.1	4.1
NC(Cc1cc(O)c(O)cc1O)C(=O)O (configuration not stated)	62.0*	0.1	-0.4	-6.7
CCN1CCN(c2ccc(NC(=S)NC(C)=O)cc2Cl)CC1	-10.9	-0.6	0.0	43.3*
COc1[nH]c2ccccc2c1C=C(C#N)C#N	7.3	1.1	-0.2	70.6*
COc1cccc(CN2CCN(C)C(CCO)C2)c1OC (configuration not stated)	-9.7	-0.5	0.3	-9.2
CN1CCc2nc(N)c(C#N)c(-c3ccc(Cl)cc3Cl)c2C1	0.7	0.8	-0.2	6.2
CCOC(=O)C1(c2ccccc2)CCN(Cc2ccc(O)c(C(=O)OC)c2)CC1	6.7	0.4	0.0	34.9*
COc1ccc(F)cc1C(=O)C1CCCN(Cc2ccc(O)cc2)C1 (configuration not stated)	3.9	-0.7	0.0	-5.0
CC(=O)OC1CCC23C(=O)OC45CCC(C6=CC(=O)OC6)C4(C)CCC2C5CCC3(O)C1 (configuration not stated)	-6.3	2.2	0.0	101.5*
COc1ccccc1OCCCn1c(C)c(C=O)c2ccccc21	-11.4	1.8	-0.3	-0.2
CC(=O)CCc1ccc2c(c1)OCO2	-6.1	1.4	0.2	9.4
CN(C(=O)c1ccc(N2CC3CC(C2)c2cccc(=O)n2C3)c(N)c1)C1CCCCC1 (configuration not stated)	-4.5	0.1	-0.1	1.6
CC(=O)c1ccc(-n2c(=S)[nH]c3ccccc3c2=O)cc1	-2.1	0.8	-0.1	-5.2
COc1cccc(NC(=O)c2c(O)c3c(n(Cc4ccco4)c2=O)CCCC3)c1	22.8	0.4	0.1	6.2
CC(=O)[O][Hg][c]1ccccc1	-4.5	1.0	0.4	97.6*
CCOc1ccc(N2C(=O)/C(=C/c3ccc(Br)o3)C(=O)NC2=S)cc1	79.4*	-1.6	-0.2	9.8
COc1ccc2[nH]cc(CN(C)C)c2c1	8.7	2.2	0.6	12.4
Cc1c(O)c(O)cc2c1CC=C1[C@@]2(C)CC[C@@]2(C)C3C[C@](C)(C(=O)O)CC[C@]3(C)CC[C@]12C (some centres not stated)	-2.8	-1.2	0.0	56.2*
COc1ccc(Cl)cc1C(=O)C1CCCN(Cc2cc(C)[nH]n2)C1 (configuration not stated)	-3.4	-1.0	-0.1	-2.0
